Peg3 prom inh-1 – Peg3 promoter-driven luciferase inhibitors, primary screen, cell-based, HeLa, luciferase luminescence; HeLa PEG-Prom luciferase reporter, overnight; inhibition, % at 20 µM; 1.7% of 360,000 active; AID 588405, 2011;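 active = inhibition of at least 50% at 20 µM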
KKLEB tox – cytotoxicity in KKLEB CF airway cells, primary screen, cytotoxicity control for CF NF-kB inhibitor project, cell-based, uHTS, fluorescence assay plates. KKLEB CF airway cells viability, ATPlite luminescence, overnight; active compounds read low; cells stimulated with P. aeruginosa culture filtrate. activity change (cytotoxicity), % at 5 µM. 0.36% of 360,000 active;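 active = corrected activity change at or below -50% at 5 µM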
CF NFkB block – inhibitors of PAF-induced NF-kB signaling, primary screen, cell-based, GFP fluorescence, uHTS; KKLEB NF-kB-GFP reporter, GFP fluorescence overnight; inhibition, % at 5 µM; 0.86% of 360,000 active;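 active = at least 50% inhibition at 5 µM, scaled per plate between neutral and stimulator controls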;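 note: PAF is a Pseudomonas aeruginosa culture filtrate used as stimulus; plate controls were PAF-stimulated DMSO wells for no effect and unstimulated DMSO wells for full effect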
HIF-2a inh – HIF-2a reporter inhibitors, primary screen, luminescence, 786-0 RCC cells. inhibition, % at 18.8 µM. AID 624352, 2012. 0.72% of 360,000 active. 786-0 RCC cells HIF-2a reporter, luciferase luminescence, overnight;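 active = inhibition of the luminescence signal of 40% or more relative to plate controls, in a single-dose primary screen at 18.75 µM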
Shn3 inh set2 – reduction of Shn3 3'UTR firefly luciferase signal, primary screen, Schnurri-3 inhibitor project, cell-based, Clone20 osteoblasts, set 2 | 0.52% of 360,000 active | inhibition, % at 12.5 µM | Clone20 osteoblast Shn3 3'UTR firefly luciferase, 24 h;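 active = mean inhibition of at least 75% with every replicate also reaching 75%; inconclusive = mean inhibition at least 75% but some replicate below; inactive = mean inhibition below 75%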;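 note: 0% = median of neutral control wells and 100% = pilot-screen positive control compound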
MITF TRPM1 inh – inhibitors of MITF-dependent TRPM1 promoter reporter, primary screen, cell-based, SK-MEL-5, single point, luciferase; SK-MEL-5 TRPM1 promoter luciferase, 24 h; inhibition, % at 12.5 µM; 0.83% of 330,000 active;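 active = mean inhibition across replicates of 60% or more, whatever share of single replicates reaches that level; inconclusive = some that reach 60%, reason not given; inactive = mean inhibition across replicates below 60%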
Peg3 prom inh-2 – Peg3 promoter reporter inhibitors, retest, confirmation, cell-based, HeLa, luciferase reporter, single concentration. AID 602417, 2012. shares compounds with Peg3 prom inh-1. inhibition, % at 20 µM. 84% of 1,300 active. HeLa PEG-Prom luciferase reporter, luminescence, overnight;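 active = at 20 µM dose, 40% or more inhibition averaged across four replicates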
CF NFkB conf – inhibitors of PAF-induced NF-kB signaling, retest, confirmation, cell-based, GFP fluorescence, single concentration. shares compounds with CF NFkB block. KKLEB CF airway cells, overnight. inhibition, % at 5 µM. 64% of 1,300 active. AID 602472, 2012; in the data active = inhibition above about 40%;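 note: stimulus PAF is a Pseudomonas aeruginosa filtrate and not platelet activating factor; plate controls were DMSO wells with stimulus for no effect and unstimulated DMSO wells for full effect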
Mdm2-MdmX confirm – retested Mdm2-MdmX interaction blockers, confirmation, cell-based, luminescence, single concentration, set 2; shares compounds with HIF-2a inh; inhibition, % at 8 µM; 99% of 740 active; SaOS-2 split-luciferase Mdm2/MdmX complementation; AID 504601, 2011;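 active = mean inhibition of the luminescence signal across two replicates at or above 26 percent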
HIF-2a conf – HIF-2a reporter inhibitor retest, confirmation, luminescence, 786-0 RCC cells. shares compounds with HIF-2a inh. HIF-2a luciferase reporter luminescence, overnight. inhibition, % at 18.8 µM. 56% of 1,800 active. AID 651580, 2012;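 active = mean inhibition across four replicates of at least 40 percent at the single tested concentration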
HIF-1a counter – HIF-1a luciferase reporter signal reduction – MiaPaCa-2 cells, single concentration, counter-screen for HIF-2a inhibitor project, confirmation | shares compounds with HIF-2a inh | MiaPaCa-2 HIF-1a luciferase reporter, desferoxamine, overnight | inhibition, % at 18.8 µM | 72% of 1,800 active;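 active = mean inhibition of the reporter signal across four replicates at the single tested dose of 50% or more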
* marks the source's active call; other numbers are inactive results; ? = inconclusive; . = no result shown. Most compounds without a hit are left out; they make up all but 2.8% or so of the library.

SMILES	Peg3 prom inh-1	KKLEB tox	CF NFkB block	HIF-2a inh	Shn3 inh set2	MITF TRPM1 inh	Peg3 prom inh-2	Mdm2-MdmX confirm	HIF-2a conf	HIF-1a counter	others
Cc1cc(C(=O)COC(=O)c2ccccc2O)c(C)n1Cc1cccs1	91*	-44	13	90*	91*	90*	87*	.	96*	97*
O=C(CC1SC(N2CCOCC2)=NC1=O)Nc1cc([N+](=O)[O-])ccc1Cl (stereo not given)	8	0	8	13	-13	13	.	.	.	.
CCN(Cc1ccccc1)C(=O)CCc1nc(CN2CCN(C(=O)c3ccc([N+](=O)[O-])cc3)CC2)no1	8	-6	7	6	6	-2	.	.	.	.
Cc1noc(-c2ccc(Cl)cc2)c1C(=O)O/N=C(\N)c1ccc(C(C)(C)C)cc1	112*	-2	10	0	-7	-7	98*	103*	.	.
Cc1cc(C(=O)COC(=O)c2ccccc2O)c(C)n1CC1CCCO1 (stereo not given)	85*	-22	31	90*	83	84*	92*	.	95*	98*
N#CC(C#N)=C1C=CC=CN1/C(=C\c1ccco1)C(=O)c1ccc(Cl)cc1	104*	-50	85*	94*	97*	90*	100*	.	98*	97*	CF NFkB conf=10
CCOc1ccc(-n2c(C)c(C(C)=O)c3cc(OC(C)=O)ccc32)cc1	26	2	76*	22	46	.	.	89*	.	.	CF NFkB conf=87*
COc1ccc(C(NC(=O)C2CCN(Cc3ccc(Oc4ccccc4)cc3)CC2)c2ccccc2C)cn1 (stereo not given)	22	-10	24	-6	50	.	.	.	.	.
Cc1ccc(C(=O)Nc2ccc3c(c2)OCCO3)c(C)c1	68*	-29	-19	52*	57	66*	35	.	70*	45
Cc1cccc(NC(=O)c2nc[nH]c2C(=O)NCCCCNC(=O)c2[nH]cnc2C(=O)Nc2cccc(C)c2)c1	78*	-39	56*	7	4	-1	37	.	.	.	CF NFkB conf=33
C=CCNC(=O)/C(C#N)=C/c1ccc(OS(=O)(=O)c2ccc(C)cc2)c(OC)c1	8	-18	75*	59*	12	-13	.	.	46*	97*	CF NFkB conf=-39
Cc1nn(-c2nc3ccccc3[nH]2)c(=O)c2ccccc12	104*	-78*	-12	95*	93*	96*	99*	.	.	.
O=C1c2cccnc2-c2ncccc21	-1	-12	-5	8	-20	-6	.	.	.	.
COc1cc(C(=O)NC2CCN(C)CC2)ccc1Nc1ncc2c(n1)N(Cc1ccccc1)CCC(=O)N2C	-105	-29	-171	-152	-18	47	.	.	.	.

Source: PubChem BioAssay
